Bioassay records as filed in PubChem.
MITF inh: MITF inhibitors, primary screen, biochemical, AlphaScreen, human | Microphthalmia-associated transcription factor (Homo sapiens), O75030 | AlphaScreen MITF homodimerization, bead proximity signal | inhibition, % at 2.6 µM | hit rate 0.91% among 650,000; in the data active = inhibition above about 50%
GPR151 activ: activators of human GPR151, primary screen, cell-based, PathHunter beta-arrestin, luminescence. PathHunter beta-arrestin GPR151 cells. G-protein coupled receptor 151 (Homo sapiens), Q8TDV0. activation, % at 11.2 µM. hit rate 1% among 650,000; in the data active = activation above about 4.9%
TEAD-YAP inh: TEAD-YAP interaction inhibition, primary screen, TEAD-YAP interaction inhibitor project, luminescence, HEK-TIYL cells; TEAD-Gal4/YAP UAS-luciferase luminescence; inhibition, % at 9.12 µM; hit rate 1.4% among 640,000; AID 1259422, 2018; in the data active = inhibition above about 32%
FBW7 act: FBW7 E3 ligase activators, primary screen, biochemical, AlphaScreen, human; AlphaScreen FBW7–phospho-cyclin E peptide binding, activator screen; hit rate 0.13% among 650,000; AID 1259310, 2017; normalized activity (activation), % at 26.1 µM; in the data active = normalized activity above about 1.9%;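 also: purified mutant Fbw7 with reduced substrate affinity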
GPR151 confirm: GPR151 activators, triplicate retest, confirmation, cell-based, PathHunter beta-arrestin, luminescence | GPR151 PathHunter beta-arrestin cells, 90 min; % of EA-reagent control over plate median | 6,700 tested, under 10 active | shares compounds with GPR151 activ | activation, % at 11.2 µM;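 active = mean percent activation across replicates above the confirmation screen cutoff of 4.91%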
GPR119 counter: GPR119 activators in beta-arrestin cells, counter-screen for GPR151 activator project, cell-based, PathHunter beta-arrestin, luminescence, triplicate. activation, % at 11.2 µM. 90 min; 0 = compound-well median, 100 = enzyme-acceptor control. hit rate 0.3% among 6,700. shares compounds with GPR151 activ. AID 1508611, 2020;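 active = mean percent activation in the counterscreen above 29.09%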;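 also: counterscreen on off-target GPR119 to flag nonselective hits from the GPR151 activator screen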
Target sequence (Q8TDV5 whole entry, looked up): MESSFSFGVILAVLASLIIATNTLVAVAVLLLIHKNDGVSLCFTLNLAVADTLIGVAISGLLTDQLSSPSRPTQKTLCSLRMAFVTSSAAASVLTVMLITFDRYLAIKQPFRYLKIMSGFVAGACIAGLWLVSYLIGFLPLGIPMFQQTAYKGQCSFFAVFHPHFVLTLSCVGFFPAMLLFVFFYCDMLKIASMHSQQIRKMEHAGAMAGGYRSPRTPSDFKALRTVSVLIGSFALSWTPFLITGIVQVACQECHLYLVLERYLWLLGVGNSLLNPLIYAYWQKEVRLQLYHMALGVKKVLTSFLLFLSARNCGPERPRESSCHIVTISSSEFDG
Hits are given with their value; i = inactive; nt = no result shown; ! = a repeat was not active. Compounds with a hit are over-represented: about 3.5% of the library has one in this group of screens.

SMILES	MITF inh	GPR151 activ	TEAD-YAP inh	FBW7 act	GPR151 confirm	GPR119 counter
CCCS(=O)(=O)c1ncc(Cl)c(C(=O)Nc2cccc(C)c2)n1	i	7.4	i	i	i	i
Cc1cccc(CCNS(=O)(=O)c2c(C)n[nH]c2C)c1	i	i	i	i	nt	nt
COc1ccccc1NC(=O)C(=O)N/N=C/c1ccc(C(=O)O)cc1	i	5.3	i	i	i	i
COc1ccc(CNc2ccnc3c(-c4cccc(C(=O)NCCN(C)C)c4)cnn23)cc1	i	i	i	i	nt	nt
CC(C)(C)c1ccc(C(=O)NNC(=O)c2ccccc2F)cc1	i	i	i	i	nt	nt
CC(=O)c1c(C)[nH]c(C(=O)Nc2nc3c(C)cc(C)cc3s2)c1C	i	5.9	i	i	i	i
COc1ccccc1CN1CCN(C(=O)c2ccc(F)cc2)CC1	i	i	i	i	nt	nt
CCN1CCN(S(=O)(=O)c2cc(C(=O)Nc3cccc(C)c3)ccc2F)CC1	i	6.1	i	i	i	i
Cc1cc(/C=C2\C(=O)NC(=O)N(c3ccc(F)cc3)C2=O)c(C)n1C1CC1	i	i	i	i	nt	nt
COc1cc(/C=N/NC(=O)c2ccc(N(C)S(=O)(=O)c3ccccc3)cc2)ccc1O	i	9.3	i	i	i	i
CC(C)(C)NC(=O)NC(=O)COC(=O)Cc1ccc(Cl)c(Cl)c1	i	7.2	i	i	i	i
CC(C)(C)OC(=O)N1CCN(c2nccc(-c3ccc(-c4ccc(Cl)cc4)s3)n2)CC1	nt	5.3	nt	nt	i	i
COc1ccc(COC(=O)C2=C(C)NC3=C(C(=O)CC(C)(C)C3)C2c2ccc(C)o2)cc1 (stereo not drawn)	i	i	i	i	nt	nt
CCOc1ccc(NC(=O)N2CCC(Cn3cnc4cc(C)c(C)cc43)CC2)cc1	i	5.8	i	i	i	i
CCOc1ccc(C(=O)Nc2ccc3c(c2)CC(=O)N3CC)cc1	i	i	i	i	nt	nt
Cc1cc(C)nc(N2CCC(C(=O)Nc3ccc(Cl)cc3Cl)CC2)n1	i	9.5	i	i	i	i
O=C(Nc1ccc(C(=O)O)c(C(=O)O)c1)c1ccc(Oc2ccc([N+](=O)[O-])cc2)cc1	i	i	i	i	nt	nt
O=C1CCCN1CCn1cnc2c(NCCN3CCOCC3)nc(Nc3nccc4ccccc34)nc21	i	5.3	i	i	i	i
Cc1nc2ccccc2n1-c1ccc([N+](=O)[O-])cc1[N+](=O)[O-]	i	i	i	i	nt	nt
O=C(c1nn2c(c1Br)NC(c1cccs1)CC2C(F)(F)F)N1CCN(C(c2ccccc2)c2ccccc2)CC1 (stereo not drawn)	i	i	i	i	nt	nt
CCOc1ccccc1C(=O)Nc1ccccc1F	i	i	i	i	nt	nt
COc1cc(/C=C(/C#N)c2nc3ccccc3[nH]2)ccc1OC(C)C(=O)O (stereo not drawn)	i	i	i	i	nt	nt
O=C(c1cc2c(ccc3ccccc32)oc1=O)N1CCOCC1	i	i	i	i	nt	nt
Cc1cccc(CN2C(=O)CCC2CCNCc2ccccc2F)c1 (stereo not drawn)	i	7.1	i	i	i	i
Cc1cccc(CN2CCN(C(C)C)C(CCO)C2)n1 (stereo not drawn)	i	i	i	i	nt	nt
SMILES	MITF inh	GPR151 activ	TEAD-YAP inh	FBW7 act	GPR151 confirm	GPR119 counter
O=C(CN1CCN(Cc2ccccc2)C1=O)NCc1ccc(Cl)cc1	i	13.3	i	i	i	i
CC(C)Nc1cc(N2CCC(=O)CC2)c2noc3c2c1C(=O)c1ccccc1-3	i	i	i	i	nt	nt
N#C/C(=C\c1ccc2c(c1)OCO2)C(=O)Nc1ccc(Cl)c([N+](=O)[O-])c1	i	6.0	i	i	i	i
CS(=O)(=O)c1ccc(N2CCN(S(=O)(=O)c3cccs3)CC2)c(F)c1	i	i	i	i	nt	nt
CC(C)[C@@H](Cn1nc(-c2ccc(F)c(F)c2)ccc1=O)NC(=O)c1ccc(=O)[nH]n1	i	9.0	i	i	i	i
COc1cc(CN2CCC(c3nc(-c4ccccc4)no3)CC2)cc(OC)c1	i	i	i	i	nt	nt
CCCCCCCCn1c(N2CCCCC2)nc2c1c(=O)[nH]c(=O)n2C	i	i	i	i	nt	nt
CCOc1ccc(N2CCN(CCNC(=O)Nc3cccc(Cl)c3)CC2)cc1	i	5.5	i	i	i	i
COc1cccc(CN2CCN(S(=O)(=O)c3cccc([N+](=O)[O-])c3)CC2)c1	i	i	i	i	nt	nt
OC(COCC1COc2ccccc2O1)CN1CCN(c2cccc(Cl)c2)CC1 (stereo not drawn)	i	i	i	i	nt	nt
CCn1cc(CN2CCOc3ccc(C(O)c4ccccn4)cc3C2)c(C)n1 (stereo not drawn)	i	i	i	i	nt	nt
Cc1ccc(OCc2ccc(C(=O)NNC(=S)NCC3CCCO3)o2)c([N+](=O)[O-])c1 (stereo not drawn)	i	5.8	i	i	i	i
CC(C)n1cnc2c(NCc3cccc(C(F)(F)F)c3)nc(Nc3ccncc3)nc21	i	5.9	i	i	i	i
O=[N+]([O-])c1ccc(S(=O)(=O)/N=C2\N=C3C=CC(Cl)=CN3Cc3ccccc32)cc1	i	i	i	i	nt	nt
CC(=O)NCC(=O)NCC1Cc2cc(-c3cnccn3)cc(Cl)c2O1 (stereo not drawn)	i	4.9	i	i	i	i
O=C(O)CN(CC(=O)Nc1ccc2c(c1)OCCCO2)Cc1ccccc1	i	9.1	i	i	i	i
Oc1ccc2nc(N3CCOCC3)sc2c1	i	i	i	i	nt	nt
Nc1ncn(C(=O)/C=C/c2ccc(Br)cc2)n1	i	i	i	i	nt	nt
COc1ccc(C(=O)Oc2ccc(C#N)cc2)cc1	i	6.7	i	i	i	i
COc1ccc(CCNC(=O)c2cc(Cl)ccc2[N+](=O)[O-])cc1	i	5.1	i	i	i	i
CC(=O)Nc1ccc(NC(=O)c2ccc3nc(Nc4ccc(-n5ccnc5)cc4)sc3c2)cc1	i	i	i	i	nt	nt
CC1(C)CC(=O)C(C(=S)Nc2ccc(F)cc2)=C(NCCc2ccccc2)C1	i	i	i	i	nt	nt
O=C(O)c1oc2ccccc2c1CSc1ncn[nH]1	i	i	i	i	nt	nt
CC(=O)Cn1nnc(-c2ccccc2)n1	i	i	i	i	nt	nt
CC(=O)N1CCSc2cc(S(=O)(=O)NC3CCCCC3)ccc21	i	6.1	i	i	i	i
C=CCNc1nc2c(c(=O)[nH]c(=O)n2C)n1CC=C	i	i	i	i	nt	nt
COc1ccc(C)cc1NC(=O)N1CCC(CO)(CC2CCCCO2)CC1 (stereo not drawn)	i	i	i	i	nt	nt
CCCCCC1CCc2nc(/C=C/c3ccccc3)ccc2C1 (stereo not drawn)	i	6.0	i	i	i	i
C=CCOc1c(Br)cc(CNCCO)cc1OC	i	6.7	i	i	i	i
